A selection: hits, their analogues and other compounds. The true share with any hit is near 0.9%.
RXFP1 agonist: agonists of human relaxin receptor RXFP1. HEK293T-RXFP1 cAMP TR-FRET, 30 min; response scale: percent of porcine relaxin response, buffer zero. Potency, µM (series often up to 57.5 µM), inactives show at the highest dose activation, usual class: activators. hit rate 0.3% among 370,000; active means well fitted activation curve with a large enough effect; inconclusive means small, poorly fitted or top-dose-only effect; further: potency means the concentration at half of the fitted maximal effect; on the % scale 0 is the no-effect control and ±100 the full control effect; nearly all actives have a fitted effect of over 60% in size
Target sequence (Q9HBX9 whole entry, looked up): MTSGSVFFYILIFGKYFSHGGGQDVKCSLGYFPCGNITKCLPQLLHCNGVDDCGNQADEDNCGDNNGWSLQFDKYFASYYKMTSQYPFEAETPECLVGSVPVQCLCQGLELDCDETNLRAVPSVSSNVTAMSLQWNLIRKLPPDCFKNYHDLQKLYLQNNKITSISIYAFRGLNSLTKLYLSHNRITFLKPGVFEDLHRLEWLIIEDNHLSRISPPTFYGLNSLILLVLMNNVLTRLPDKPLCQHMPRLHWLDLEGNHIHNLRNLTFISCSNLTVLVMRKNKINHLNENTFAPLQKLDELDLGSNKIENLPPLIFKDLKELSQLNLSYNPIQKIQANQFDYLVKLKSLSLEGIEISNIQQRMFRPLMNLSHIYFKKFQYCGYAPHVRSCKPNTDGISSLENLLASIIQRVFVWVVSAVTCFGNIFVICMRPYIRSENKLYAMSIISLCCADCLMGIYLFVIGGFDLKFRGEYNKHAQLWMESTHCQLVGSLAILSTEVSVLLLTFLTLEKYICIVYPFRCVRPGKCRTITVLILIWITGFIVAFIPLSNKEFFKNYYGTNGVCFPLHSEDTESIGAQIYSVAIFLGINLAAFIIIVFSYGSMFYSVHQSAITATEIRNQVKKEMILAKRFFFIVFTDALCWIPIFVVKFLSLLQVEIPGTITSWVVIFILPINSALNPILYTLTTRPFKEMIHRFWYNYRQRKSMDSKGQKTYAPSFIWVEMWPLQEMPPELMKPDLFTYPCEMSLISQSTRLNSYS
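HEK293T cells stably expressing RXFP1 were pretreated with the PDE4 inhibitor Ro 20174, exposed to compounds for 30 min at 37C, lysed, and cAMP was read by TR-FRET. Data normalized to buffer (basal) and 29 nM porcine relaxin (100%).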
gsp antagonist: antagonizes gsp, the McCune-Albright syndrome mutation | AID 624288 | gsp-mutant cells, cAMP HTRF, 30 min | hit rate 0.4% among 340,000 | Potency, µM (highest dose often 76.9 µM), inactives show at the highest dose activity change, negative = inhibition, hits mostly inhibitors; calls by dose curve; cell line not stated here;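 further: intracellular cAMP measured with PDE inhibitor Ro 20-1724 present during compound exposure; potency means the concentration at half of the fitted maximal effect; on the % scale 0 is the no-effect control and ±100 the full control effect; nearly all actives have a fitted effect of over 65% in size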
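HTRF cAMP read-out (cAMP-d2 plus anti-cAMP antibody-K in lysis buffer, 30 min RT). Before lysis, cells are exposed to compounds with […] for 30 min at 37C in DPBS containing Ca/Mg, BSA and Tween 20.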
RXFP1 antag: antagonists of human relaxin receptor RXFP1 | Q9HBX9 | HEK293-RXFP1, relaxin-stimulated cAMP HTRF, 30 min; hits give low values | activity change, negative = inhibition, % at 57.5 µM | hit rate 0.59% among 350,000;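 active means activity change of -60% or lower, but not beyond a set lower limit; inconclusive means change between -60% and -40%, or beyond the set limit; inactive means change above -40%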; further: on the % scale 0 is the no-effect control and ±100 the full control effect
gsp agonist: activates gsp, the McCune-Albright syndrome mutation; gsp mutant cells, cAMP HTRF, 30 min; Potency, µM (titrated, usually from 76.9 µM), for inactives: at the highest dose activation (cAMP increase), usual class: activators; hit rate 0.13% among 340,000; AID 624287; active means well fitted activation curve with a large enough effect; inconclusive means small, poorly fitted or top-dose-only effect, or another doubt; inactive means no such curve, though single readings can be large or run the other way; cell line not stated here;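 further: phosphodiesterase inhibitor Ro 20-1724 added with compounds to block cAMP breakdown; potency means the concentration at half of the fitted maximal effect; nearly all actives have a fitted effect of over 60% in size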
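Cells stably selected in G418 were plated at 2000/well, grown 16-24 hr, then given compounds in DMSO with the PDE inhibitor […] (300 uM solution added) for 30 min at 37C; cAMP was read by HTRF.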
* hit, by the source's call; u = inconclusive; x = not tested or not shown; + = active, no number; ! = not confirmed by another sample; [ ] = dose if it differs, or a comment.

SMILES	RXFP1 agonist	gsp antagonist	RXFP1 antag	gsp agonist
O=C(NNC(=O)c1ccc(Br)o1)c1ccc(NC(=O)c2ccccc2)cc1	1.6%	x	-16.5	13.3%[15.4 µM]
CCOc1ccc(CNCc2c(C(=O)O)n(Cc3ccccc3F)c3cc(OC)ccc23)cc1	18.5%	x	-23.0	x
CNC(=S)N(Cc1ccco1)Cc1cc2cc(OC)ccc2[nH]c1=O	-2.3%	x	2.6	9.0%[15.4 µM]
CCN1C(C(=O)c2ccccc2)=C(OC(=O)c2ccccc2OC)c2ccccc2S1(=O)=O	-0.1%	x	-21.6	x
O=[N+]([O-])c1c(Nc2ccc(O)cc2)cc(Cl)c2nonc12	5.6%	7.94µM*	u	-25.0%
CCOc1ccc(/C=C/C(=O)Nc2sc3c(c2C(=O)OC)C(C(=O)OC)CC3)cc1 (stereo unspecified)	-1.3%	x	5.2	x
O=C(NNC(=S)NC(=O)c1ccccc1Cl)c1cccc([N+](=O)[O-])c1	2.0%	-4.0%	8.7	8.5%[15.4 µM]
O=C(COC(=O)CNC(=O)c1ccc(Cl)cc1Cl)NC1CCCCCCC1	0.1%	7.7%	-61.2*	-4.2%[15.4 µM]
Cc1ccccc1CNCCSc1nnnn1-c1ccccc1	-3.9%	x	-22.0	x
CCOC(=O)c1sc(NC(=O)c2ccc(Br)o2)cc1C	-1.2%	-9.9%	-62.6*	7.4%
CC(c1ccccc1)N1CCC(CNC(=S)Nc2cccc(Cl)c2)C1 (stereo unspecified)	-1.3%	7.1%	u	28.2µM*
COc1ccc(N2C(=O)CC(Sc3nnc(-c4ccccc4)o3)C2=O)cc1 (stereo unspecified)	17.7%	6.5%	-6.7	28.2µM*
O=C(Nc1cc(C(=O)N2CCCC2)ccc1N1CCCC1)c1ccccc1F	-1.0%	6.31µM*	-26.2	u
OCCN1CCN(C(=S)Nc2cccc(C(F)(F)F)c2)CC1	1.2%	6.9%	-68.5*!	3.0%
CN(C)c1ccc(C(C(=O)NCC2CCCO2)N(C(=O)c2snc(C(N)=O)c2N)c2ccccc2)cc1 (stereo unspecified)	u	9.7%	4.4	u
CS(=O)(=O)c1nc(-c2ccccc2)cc(C(F)(F)F)n1	0.9%	18.2%	-105.7*	-0.4%[15.4 µM]
CC(C)Cc1cc(C(=O)Nc2sc3c(c2C#N)CCCC3)no1	-0.2%	u	-32.4	-33.7%
CCCOc1cccc(NC(=O)c2c(-c3ccccc3Cl)noc2C)c1	5.1%	x	-26.4	x
COc1ccc(CC(=O)NCc2ccc3c(c2)CCN3C(=O)c2cccc(C)c2)cc1	3.8%	x	-97.0*	x
Cc1noc(NS(=O)(=O)c2ccc(NC(=O)c3nn(-c4ccccc4)ccc3=O)cc2)c1C	u	14.0%	12.6	14.1µM*
CC(=O)N1CC(=O)N=C1SCC(=O)Nc1nc(C)c(-c2ccccc2)s1	-2.1%	u	-109.8*	-11.1%[15.4 µM]
CCCSc1nnc(NC(=O)Cc2coc3cc(C)ccc23)s1	18.5%	x	7.7	x
COc1ccc2c(c1)c1c(c(=O)n(Cc3ccccc3)c(=O)n1CC(=O)Nc1c(C)cccc1C)n2C	21.0%	x	x	x
CCOCCn1ccc2c(OCC(=O)Nc3cccc(F)c3)cccc2c1=O	2.9%	x	x	x
CCC1CN(S(=O)(=O)c2cc(-c3onc(C)c3C)ccc2C)c2cc(Cl)ccc2O1 (stereo unspecified)	-1.1%	x	-27.7	x
SMILES	RXFP1 agonist	gsp antagonist	RXFP1 antag	gsp agonist
CC(C)n1ncc2c(C(=O)NCC(=O)Nc3ccccc3Br)cc(C3CC3)nc21	-2.7%	-16.3%	-88.0*	27.2%
COc1ccccc1NC(=O)CSc1nc(O)cc(=O)n1-c1ccccc1OC	1.5%	-5.5%	-6.3	-50.7%
CCn1c2ccccc2c2cc(/C=N/NC(=O)c3ccc(O)cc3)ccc21	-0.3%	28.2µM*	-23.1	-21.3%[15.4 µM]
Cc1coc2ccccc2c1=O	x	x	-2.1	x
CCc1ccc(NC(=O)C2CCCN(S(=O)(=O)c3cnc[nH]3)C2)cc1 (stereo unspecified)	-2.4%	10.4%	-115.6*	-18.9%
Cc1nc2c(C(=O)NC(C)c3ccccc3)cnn2c(C)c1Cc1ccccc1 (stereo unspecified)	-1.8%	x	-85.4*	x
CC1CCN(c2nnc(-c3cccs3)c3ccccc23)CC1	2.2%	u	-30.2	-48.7%
CCN=c1scc(-c2cccs2)n1/N=C/c1cc(OC)ccc1O	0.3%	u	-1.8	16.3%
COc1ccc(CNC(=O)CN2C(=O)CSc3ccc(S(=O)(=O)N4CCC(C)CC4)cc32)cc1	0.0%	x	-11.0	x
CC(C)[C@H](NC(=O)c1ccccc1)C(=O)OCC(=O)/C=C1/N(C)c2ccccc2C1(C)C	-0.4%	35.5µM*	-21.1	-16.0%
C=C(C)Cn1c(-c2ccncc2)n[nH]c1=S	1.1%	x	-66.8*	-19.1%[15.4 µM]
COc1cc(NS(=O)(=O)c2ccc(N)cc2)nc(C)n1	x	x	-10.0	x
Cc1ccc(CNC(=O)c2ccc(N3CCCC3)c(NC(=O)Nc3ccc(C)cc3)c2)cc1	-0.1%	x	3.5	x
CN1C/C(=C/c2ccncc2)C(=O)/C(=C/c2ccncc2)C1	0.7%	10.7%	-30.2	u
COc1ccc(-c2ccc(NS(=O)(=O)c3ccc(C(C)=O)cc3)cc2)nn1	-4.4%	x	-7.1	x
Oc1ccc(Nc2nc(-c3ccccc3)nc3ccccc23)cc1	-1.4%	-10.4%	-76.6*	5.4%[15.4 µM]
CC(=O)N1CCN(S(=O)(=O)c2cccc(C(=O)Nc3ccc4c(c3)OCO4)c2)CC1	1.5%	11.2µM*	-4.7	1.6%[15.4 µM]
O=C(/C=C/c1ccccc1Cl)c1cccnc1	2.0%	2.4%	-72.0*	0.2%
COc1ccc(C(c2c(C)[nH]n(C(N)=S)c2=O)C(C#N)C#N)cc1 (stereo unspecified)	-0.2%	7.0%	8.1	-28.7%
O=C(NCC(c1ccc2c(c1)OCO2)N1CCOCC1)C(=O)Nc1ccccc1 (stereo unspecified)	-0.7%	x	-7.2	x
CC(=O)OCC(=O)[C@@]1(O)[C@H](OC(C)=O)C[C@H]2[C@@H]3CCC4=CC(=O)C=C[C@]4(C)[C@@]3(F)[C@@H](O)C[C@@]21C	x	x	-16.5	x
COc1ccc(CNC(=O)CC(c2ccc(OC)c(OC)c2)N2Cc3ccccc3C2=O)cc1 (stereo unspecified)	0.8%	x	x	x
Cc1cc(O)c(C)c(C)c1O	x	x	26.1	x
O=C(N/N=C1\C/C(=N\NC(=O)c2ccncc2)c2ccccc21)c1ccncc1	31.6µM*	-15.1%	-5.6	25.1µM*
Cc1cc(=O)oc2cc(O[C@@H]3SC[C@@H](O)[C@H](O)[C@H]3O)ccc12	x	x	7.7	x
SMILES	RXFP1 agonist	gsp antagonist	RXFP1 antag	gsp agonist
CC1C/C(=C/c2ccccn2)C(=O)/C(=C/c2ccccn2)C1 (stereo unspecified)	-0.1%	-18.0%	-74.5*	-0.1%[15.4 µM]
Cc1ccc(/C=C2\SC(=S)N(CCC(=O)NNC(=O)c3ccncc3)C2=O)cc1	-3.5%	39.8µM*	-5.3	-8.2%[15.4 µM]
O=S(=O)(NCCC1=CCCCC1)c1ccc(Br)cc1	-0.7%	-2.6%	-70.0*	-21.4%
O=C1C=C(O)c2cccc3cccc1c23	17.8µM*	-0.8%	21.5	u
S=c1nc2c(n[nH]1)c1ccccc1n2CCc1ccccc1	2.7%	0.7%	-114.6*	-39.8%
Cc1cc(C)c2sc(N(CCCN(C)C)C(=O)COc3ccc(Cl)cc3)nc2c1	-0.1%	9.0%	-71.7*	17.7%[15.4 µM]

Screens (PubChem BioAssay)
